CYP2C9 act: human CYP2C9 activators, primary screen, biochemical, luminescence. Cytochrome P450 2C9 (Homo sapiens), P11712. recombinant CYP2C9, luciferin-H conversion; hits give high values; factor 1 = untreated enzyme, 0 = blocked. activation factor at 5 µM. actives 1.4% (n = 96,000). AID 1024, 2008;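 active means activation factor of 2 or more for CYP2C9 at a 5 µM dose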;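 further: 0 = sulfaphenazole-blocked wells and 1 = vehicle-only wells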
Target sequence (P11712 whole entry, looked up): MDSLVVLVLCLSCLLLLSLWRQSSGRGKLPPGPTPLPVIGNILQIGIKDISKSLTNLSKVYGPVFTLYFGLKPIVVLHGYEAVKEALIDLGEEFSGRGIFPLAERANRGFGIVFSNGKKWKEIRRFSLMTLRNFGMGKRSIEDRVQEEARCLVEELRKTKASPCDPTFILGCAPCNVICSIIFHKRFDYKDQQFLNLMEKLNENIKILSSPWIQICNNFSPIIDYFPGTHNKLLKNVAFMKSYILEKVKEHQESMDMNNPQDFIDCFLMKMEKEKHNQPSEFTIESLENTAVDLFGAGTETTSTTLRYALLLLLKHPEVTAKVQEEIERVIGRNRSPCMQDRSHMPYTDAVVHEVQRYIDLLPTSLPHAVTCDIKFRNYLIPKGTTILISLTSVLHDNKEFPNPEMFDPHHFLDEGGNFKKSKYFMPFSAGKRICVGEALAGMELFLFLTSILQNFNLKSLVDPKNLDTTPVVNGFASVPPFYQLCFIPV
PLAP activator: PLAP enzyme activators, biochemical, luminescence, HTS | Alkaline phosphatase, placental type (Homo sapiens), P05187 | purified PLAP enzyme, luminescent substrate read-out; hits give high values | activation fold at 20 µM | actives 1.2% (n = 96,000) | AID 696, 2007; in the data active means activation fold above about 2
CYP2C9 inhib: blockers of cytochrome P450 2C9 activity – biochemical, luminescence, ADME assay, primary screen | actives 20% (n = 96,000) | inhibition, % at 5 µM | AID 777, 2007 | CYP2C9 Supersomes, luciferin-H conversion | P11712;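 active means blocking of liver enzyme CYP2C9 beyond about 50% at 5 µM, limit read from the data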
CYP2C19 activ: human CYP2C19 activators, primary screen, biochemical, luminescence | Cytochrome P450 2C19 (Homo sapiens), P33261 | recombinant CYP2C19, luciferin-H EGE luminescence; hits give high values; 0 = fully inhibited enzyme, 1 = untreated enzyme | activation factor at 5 µM | 96,000 tested, under 10 active | AID 1025, 2008;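 active means activation factor of at least 2 at 5 µM in the primary screen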;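 further: 0 = wells with 2.5 mM tranylcypromine and 1 = vehicle-only wells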
CYP2C19 inhib: blockers of cytochrome P450 2C19 activity – biochemical, luminescence, ADME assay, primary screen; P33261; AID 778, 2007; actives 21% (n = 96,000); CYP2C19 Supersomes, luciferin-H EGE luminescence, 30 min; inhibition, % at 5 µM;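 active means CYP2C19 inhibition above a set limit at 5 µM in the primary screen, cut at about 50% in these data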;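 further: plate controls were negative control wells for no effect and 2.5 mM tranylcypromine positive control for full effect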
The depositor's hits bear a star. A selection: hits, their analogues and other compounds. The true share with any hit is near 31%.

SMILES | CYP2C9 act | PLAP activator | CYP2C9 inhib | CYP2C19 activ | CYP2C19 inhib
O=C(CSc1nnc(-c2ccccn2)n1Cc1ccccc1)N1CCCC1 | 0.8 | 1.4 | 25 | 0.9 | 13
COc1cccc(CNc2ccc(S(N)(=O)=O)cc2)c1OC | 1.1 | 0.8 | -9 | 1 | -1
COCCn1c(COc2ccc(OC)cc2)nc2ccccc21 | 0.7 | 1 | 35 | 0.1 | 92*
CCOc1cc(NC(=O)c2ccco2)c(OCC)cc1NC(=O)CCc1ccc(OC)cc1 | 1.1 | 1.1 | -10 | 1.1 | -11
Cc1ccc(-c2c(C)n([O-])c3c([n+]2=O)CCCCC3)o1 | 1 | 0.9 | 0 | 0.8 | 19
O=C(OCCN1CCOCC1)c1ccc2c(c1)OCCO2 | 1.2 | 1 | -22 | 1.1 | -13
CCN(CC)C(=O)CSc1nc(O)c(Cc2ccccc2)c(=O)n1-c1ccccc1 | 1 | 1.1 | -4 | 1 | -2
COc1ccc(C(=O)c2c[nH]c(C(=O)NCc3cccs3)c2)cc1 | 0.9 | 0.9 | 10 | 1 | 2
COc1ccc(Cl)cc1C(=O)Nc1nnn(C)n1 | 2* | 0.9 | -100 | 1.1 | -7
CC(=O)c1ccc2c(c1)Nc1ccccc1S2 | 0.4 | 0.9 | 57* | 0.9 | 12
COc1ccc(C2=NOC(Cn3c(Cc4ccc(Cl)cc4)nc4c3c(=O)n(C)c(=O)n4C)C2)cc1 (stereo not given) | 0.2 | 1.6 | 82* | 0.3 | 74*
COc1ccc(C(=O)CC(Nc2ccc([N+](=O)[O-])cc2)c2ccc(OC)cc2)cc1 (stereo not given) | 0.3 | 1.1 | 68* | 0.6 | 43
CCCC12CN3CC(C)(CN(C1)C3c1ccc3c(c1)OCO3)C2=O (stereo not given) | 1.3 | 1.1 | -25 | 0.3 | 73*
CC1CCN(S(=O)(=O)N2CCC(C(=O)NCc3cccs3)CC2)CC1 | 0.9 | 1.1 | 13 | 1 | 2
CN(c1ccc(C(=O)NCCSCc2ccccc2)cc1)S(=O)(=O)c1ccccc1 | 0.3 | 0.9 | 69* | 0.6 | 37
CCN1CCN(c2oc(COc3ccc(-c4ccccc4)cc3)nc2C#N)CC1 | 0.2 | 1.4 | 81* | 0.1 | 93*
CC12C(=O)N(CCC(=O)O)C(=O)C1C1C=CC2C1 (stereo not given) | 1 | 1 | 2 | 0.9 | 7
CC(c1ccccc1)C1C(C#N)=C(N)SC(N)=C1C#N (stereo not given) | 1 | 1.2 | -1 | 0.1 | 93*
CN1C(=O)Cc2cc(S(=O)(=O)N3CCOCC3)ccc21 | 1.1 | 1.6 | -7 | 1 | -1
O=C(CSc1cn(CCNC(=O)c2cccs2)c2ccccc12)NCc1ccccc1 | 0 | 1.1 | 98* | 0.1 | 86*
O=C(CSc1nnc(C2COc3ccccc3O2)o1)Nc1nccs1 (stereo not given) | 0.7 | 1.2 | 30 | 0.9 | 8
O=C1CC(c2ccccc2)Cc2nc3ncnn3cc21 (stereo not given) | 0.9 | 1.2 | 7 | 0 | 99*
O=C(NCC1CCCO1)C1c2ccccc2C(=O)N1Cc1ccc2c(c1)OCO2 (stereo not given) | 0.9 | 1 | 5 | 1 | 3
CC(=O)N(Cc1cc(=O)[nH]c2ccccc12)c1ccc(C)cc1 | 0.4 | 1.2 | 64* | 0.5 | 51*
CSc1nc(N)c2c3c(sc2n1)COC(C(C)C)C3 (stereo not given) | 0.9 | 0.8 | 12 | 0.1 | 94*
SMILES | CYP2C9 act | PLAP activator | CYP2C9 inhib | CYP2C19 activ | CYP2C19 inhib
CCn1c(SCc2ccc(C#N)cc2)nnc1-c1ccc(S(=O)(=O)N2CCCCC2)cc1 | 0.9 | 1.4 | 10 | 0.8 | 17
Cn1cccc1Cc1nnc(SCC(=O)NCC2CCCO2)n1-c1ccc(F)cc1 (stereo not given) | 0.9 | 1.3 | 10 | 1 | 2
CCOC(=O)C1=C(C)NC(=O)NC1c1c(OCC(=O)N2CCCCC2)ccc2ccccc12 (stereo not given) | 0.2 | 1.5 | 83* | 0.2 | 76*
COc1ccc(OC)c(C2=NOC(C(=O)N3CCCc4ccccc43)C2)c1 (stereo not given) | 2.4* | 1.3 | -140 | 0.6 | 41
Cc1ccc(SCCC(=O)Nc2c(C)n(C)n(-c3ccccc3)c2=O)cc1 | 0.7 | 1.1 | 32 | 1.1 | -6
COc1cccc(-n2c(SCc3c(C)noc3C)nnc2-c2cccc(S(=O)(=O)N(C)C)c2)c1 | 0.7 | 1.6 | 31 | 0.7 | 28
O=C(COc1ccc(Cl)cc1Cl)NCc1ccco1 | 0.7 | 0.9 | 32 | 0.7 | 32
O=C(OCCN1C(=O)c2ccccc2C1=O)c1cccc(OC(F)F)c1 | 0.7 | 1 | 26 | 0.1 | 90*
CCn1c(SCC(=O)NCc2ccccc2)nnc1-c1c[nH]c2ccccc12 | 0.2 | 1.1 | 81* | 0.2 | 77*
CC1(C)CC(=O)C2=C(C1)OC1=C(C(=O)CC(C)(C)C1)C2c1ccccc1 | 1 | 0.9 | -2 | 1 | 3
COc1ccccc1CNC(=O)COC(=O)c1cc(-c2ccco2)nc2ccccc12 | 0.5 | 1.3 | 52* | 1.2 | -18
COc1ccc(OC)c(NC(=O)C(CC(C)C)NC(=O)C2CCCCC2)c1 (stereo not given) | 1 | 1.1 | -4 | 1 | 4
COc1ccc(-n2nc(C(=O)N3CCN(c4ccc(F)cc4)CC3)c3ccccc3c2=O)c(OC)c1 | 0.4 | 1.5 | 56* | 0.6 | 45
CCCc1ccc2c(N)c(C#N)sc2n1 | 0.7 | 0.8 | 27 | 0.1 | 90*
COc1ccc(C)cc1-n1nnnc1SCc1cc(=O)n2cc(C)ccc2n1 | 0.9 | 1.9 | 13 | 0.4 | 61*
COc1ccc(OC)c(-c2nnc(SCC(=O)N3CCCc4ccccc43)o2)c1 | 0.7 | 1.4 | 26 | 0 | 98*
CCN(CC)S(=O)(=O)c1ccc(-c2nnc(SCC(=O)N3c4ccccc4CC3C)o2)cc1 (stereo not given) | 1 | 1.1 | 4 | 1.1 | -8
O=C(O)CSc1nc2ccccc2o1 | 1.2 | 1.1 | -20 | 1.3 | -25
COc1ccc(N(CC(=O)Nc2cc(C)ccc2C)S(=O)(=O)c2c(C)nn(C)c2C)cc1 | 0.7 | 1.5 | 29 | 0.4 | 55*
Cc1nc2cc(NC(=O)COc3ccccc3C#N)ccc2n1-c1ccccc1 | 0.8 | 1.7 | 20 | 0.8 | 18
CCC(C)NC(=O)Nc1ccc2c(c1)N(C)C(=O)c1ccccc1S2 (stereo not given) | 0 | 4.4 | 97* | 0.3 | 70*
COc1ccccc1NC(=O)c1ccc(CN2CCOCC2)cc1 | 1.6 | 1.3 | -64 | 0.7 | 27
CC1(C)NC(=O)N(CC(O)CN2CCCCC2)C1=O (stereo not given) | 1 | 0.9 | 0 | 1 | -2
CCOC(=O)c1c(N)nn(C(=O)C(C)C)c1-c1ccccc1 | 0.6 | 1.7 | 41 | 0.3 | 69*
O=C(CSc1ncn[nH]1)NCCC(c1ccccc1)c1ccccc1 | 0.3 | 1.5 | 65* | 0.2 | 83*
